# Source: PubChem BioAssay (NCATS)
# Records with an inconclusive call do not appear. Where a call stands in place of a potency, no number is given. Calls of active or inactive are those of the source. Calls follow the shape of the dose curve; as a rule, active = well fitted inhibition curve with a large enough effect; inconclusive = small, poorly fitted or top-dose-only effect; inactive = flat fitted curve, though single readings scatter.
# Assay: P-glycoprotein substrates identified in KB-8-5-11 adenocarcinoma cell line, qHTS therapeutic library screen (AID 1346987); also: nearly all actives have a fitted effect of over 65% in size
# Conditions: KB-8-5-11 (P-gp overexpressing) viability, CellTiter-Glo, 72 h; series mostly up to 44.5 µM
# Outline: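 Compounds are pinned in dose-response onto KB-8-5-11 cells (500 cells/well, colchicine-free medium) and left 72 h at 37 degree C. CellTiter-Glo luminescence then yields AC50 values.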
row,SMILES,Potency
1,CN1CCN(C(=O)c2cc3cc(Cl)ccc3[nH]2)CC1,inactive
2,CC1(C)CC=C(C#Cc2ccccc2)c2cc(/C=C/c3ccc(C(=O)O)cc3)ccc21,inactive
3,CC1CCC2C(C(=O)O)=CC3(O)CC(C)(C)CC123 (centres undefined),inactive
4,CC1(C)C2CC[C@@]34CC(CC[C@H]3[C@]2(C)CC[C@@H]1O[C@@H]1O[C@H](CO)[C@@H](O)[C@H](O)[C@H]1O)[C@](C)(O)C4 (some centres undefined),inactive
5,O=C(c1c2ccccc2cc2ccccc12)N1CCC(N2CCC[C@@H](C(=O)N3CCOCC3)C2)CC1,inactive
6,O=C(Nc1cc(-c2ccccc2)nn1-c1ccccc1)c1ccc([N+](=O)[O-])cc1,inactive
7,CC(C)c1ccc2c(c1)[C@H](O)CC1[C@@](C)(C(=O)O)CCC[C@]21C (some centres undefined),inactive
8,CC(C)c1ccc2c(c1)CCC1[C@](C)(C(=O)O)CCC[C@]21C (some centres undefined),inactive
9,C[C@H]1CC[C@@]2(OC1)O[C@H]1CC3C4CC[C@H]5C[C@@H](O)CC[C@]5(C)C4CC(=O)[C@]3(C)[C@H]1[C@@H]2C (some centres undefined),inactive
10,CC(O)C/C=C/C=C/C(=O)OC1C=C2COC(=O)C2(O)C2(C)CCCC(C)(C)C12 (centres undefined),inactive
11,CCOC(=O)C(CCc1ccccc1)NC(C)C(=O)N1Cc2ccccc2CC1C(=O)O (centres undefined),inactive
12,OC[C@H]1O[C@@H](OCCc2ccccc2)[C@H](O)[C@@H](O)[C@@H]1O,inactive
13,CC1=CC(=O)CC(C)(C)C1CO[C@@H]1O[C@H](CO)[C@@H](O)[C@H](O)[C@H]1O (some centres undefined),inactive
14,COC(=O)C1C(O)CCC2CN3CCc4c([nH]c5ccccc45)C3CC21 (centres undefined),inactive
15,C[C@H]1[C@H](C)CC[C@]2(C(=O)O)CC[C@]3(C(=O)O)C(=CCC4[C@@]5(C)CC[C@H](O[C@@H]6O[C@@H](C)[C@H](O)[C@@H](O)[C@H]6O)C(C)(C)C5CC[C@]43C)[C@H]12 (some centres undefined),inactive
16,O=C(OCC1OC(Oc2ccc(O)cc2COC(=O)C2(O)C(O)CCC(=O)C2OC(=O)C2C=CCC2)C(OC(=O)C2C=CCC2)C(O)C1O)C1C=CCC1 (centres undefined),inactive
17,COc1cccc2c1c(O)c(C(=O)N(C)c1ccc(C(F)(F)F)cc1)c(=O)n2C,inactive
18,C[C@@H]1O[C@@H](O[C@H]2[C@H](Oc3cc(O)c(C(=O)CCc4ccc(O)cc4)c(O)c3)O[C@H](CO)[C@@H](O)[C@@H]2O)[C@H](O)[C@H](O)[C@H]1O,inactive
19,CCCC(=O)Nc1cccc(NC(=O)c2ccccc2Br)c1,inactive
20,CCC(C)/C=C(C)/C=C/C(=O)C1CCC(O)C(C)(O)C1=O (centres undefined),inactive

row,SMILES,Potency
1,CC1(C)CC(NC(=O)C(=O)Nc2ccc(Cl)cc2)CC(C)(C)N1,inactive
2,O=C(O)C[C@H]1CCC(=O)[C@@H]1C/C=C\CCO,inactive
3,CC(C)(O)C1CCC2(C)CCCC(C)(O)C2C1 (centres undefined),inactive
4,OC[C@@]1(O)CO[C@H](OC[C@H]2O[C@@H](OC(CCCCc3ccc(O)cc3)CCc3ccc(O)cc3)[C@H](O[C@H]3OC[C@](O)(CO)[C@H]3O)[C@@H](O)[C@@H]2O)[C@@H]1O (some centres undefined),inactive
5,COc1cc(/C=C/C(=O)O[C@@H]2O[C@H](CO)[C@@H](O)[C@H](O)[C@H]2O)ccc1O,inactive
6,CC1C(=O)OCC2=CC[N+]3([O-])CCC(OC(=O)C(C)(O)C1(C)O)C23 (centres undefined),inactive
7,CC(=O)OC1C(O)/C(C)=C\C2C(OC(=O)c3ccccc3)C(C)CC2(OC(C)=O)C(OC(C)=O)C(C)/C=C/C(C)(C)C1OC(C)=O (centres undefined),inactive
8,COC1OC(=O)C2=C1C1(C)CCCC(C)(C)C1CC2O (centres undefined),inactive
9,CNc1nc(Cc2ccccc2)nc2c1CCNC[C@@H]2C,inactive
10,CC(=O)OC1CCC2(C)C(CCC3(C)C2CC=C2C4CC(C)(C)CCC4(C)CCC23C)C1(C)C(=O)O (centres undefined),inactive
11,CNc1nc(Nc2cn(C(C)(C)C#N)nc2C)ncc1C(F)(F)F,inactive
12,C/C=C/C1OC2=C(C(=O)OC2(C)O)C(O)C1O (centres undefined),inactive
13,CC(C)(O)c1ccc2c(c1)C(=O)C[C@H]1[C@](C)(C(=O)O)CCC[C@]21C,inactive
14,Cc1cc(-c2nncc3c(C(C)(C)C)c(OCc4ncnn4C)nn23)no1,inactive
15,CCN(CCN(C)C)C(=O)CNCc1cc(C(N)=O)ccn1,inactive
16,CCOc1ccc(-c2nn3ncccc3c2-c2ccc(S(C)(=O)=O)cc2)cc1,inactive
17,C/C=C1\[C@H](O[C@@H]2O[C@H](CO)[C@@H](O)[C@H](O)[C@H]2O)OC=C(C(=O)OCCc2ccc(O)cc2)[C@H]1CC(=O)OCCc1ccc(O)cc1,inactive
18,O=C(OCC1=CC(Cl)C(O)C(OC(=O)c2ccccc2)C1O)c1ccccc1 (centres undefined),inactive
19,C=C1CCC2C(C)(C)CC(=O)CC2(C)C1CCC(C)CCO (centres undefined),inactive
